Compounds without any hit were thinned out: in the full panel of roughly 79,000, 15% have a hit. A number with no mark means an inactive call. Activity calls are given as the source filed them. Cut-off read from the data, not from the text of the source: active = growth inhibition above about 70%; inactive = the rest.
Experiments:
[1] = NCI Yeast Anticancer Drug Screen. Data for the rad50 strain (AID 155);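 note: 0% = growth of vehicle-only cultures of the same strain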; conditions: S. cerevisiae rad50 strain growth inhibition, hits give high values
Outline: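 Relative growth inhibition (compound vs vehicle) was measured in yeast with a defined repair-gene alteration.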

[2] = NCI Yeast Anticancer Drug Screen. Data for the mec2-1 strain (AID 157); conditions: S. cerevisiae mec2-1 strain, hits give high values
Outline: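 Cells of the genetically defined mec2-1 yeast strain are incubated with test compound. Inhibition of growth is calculated against vehicle-treated controls.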

[3] = NCI Yeast Anticancer Drug Screen. Data for the sgs1 mgt1 strain (AID 161);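 note: 0% = growth of cultures given vehicle only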; conditions: S. cerevisiae sgs1 mgt1 strain, hits give high values
Outline: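 Test agents were incubated with a DNA-repair-mutant yeast strain. Growth was then read and compared against vehicle-treated controls.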

[4] = NCI Yeast Anticancer Drug Screen. Data for the cln2 rad14 strain (AID 165);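 note: 0% = growth equal to vehicle treated cultures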; conditions: S. cerevisiae cln2 rad14 strain, hits give high values
Outline: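 The screen exposed genetically defined yeast (cln2 rad14) to test compounds and scored growth inhibition relative to vehicle-treated controls.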

[5] = NCI Yeast Anticancer Drug Screen. Data for the bub3 strain (AID 167); conditions: S. cerevisiae bub3 mutant strain, hits give high values
Outline: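 Screening used yeast with an engineered genetic alteration affecting cell cycle control. Compound-exposed cultures were compared with vehicle cultures, and reduced growth was taken as inhibition.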

[6] = NCI Yeast Anticancer Drug Screen. Data for the mlh1 rad18 strain (AID 175); conditions: S. cerevisiae mlh1 rad18 strain growth inhibition, hits give high values
Outline: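 Compound-treated yeast growth, normalised to vehicle controls. Strain bears defined DNA repair mutations.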

[7] = at 5.0 µM (retest, dose inferred, filed as 0.5)
[8] = at 50.0 µM (retest, dose inferred, filed as 5.0)

SMILES | growth inhibition [1, 7] | growth inhibition [1, 8] | growth inhibition ([1]; at 50.0 µM) | growth inhibition [2, 7] | growth inhibition [2, 8] | growth inhibition ([2]; at 50.0 µM) | growth inhibition [3, 7] | growth inhibition [3, 8] | growth inhibition ([3]; at 50.0 µM) | growth inhibition [4, 7] | growth inhibition [4, 8] | growth inhibition ([4]; at 50.0 µM) | growth inhibition [5, 7] | growth inhibition [5, 8] | growth inhibition ([5]; at 50.0 µM) | growth inhibition [6, 7] | growth inhibition [6, 8] | growth inhibition ([6]; at 50.0 µM)
CC(C)c1ccccc1OP(=S)(S)Oc1ccccc1C(C)C | 4% | 38% | 82.8% (active) | 5% | 24% | 2.75% | 1% | 45% | 72.8% (active) | 4% | 54% | 87.3% (active) | 0% | 54% | 37% | 0% | 68% | 79% (active)
[O-][n+]1ccccc1S | 99% (active) | 99% (active) | 99.4% (active) | 100% (active) | 100% (active) | 99.7% (active) | 100% (active) | 99% (active) | 99.7% (active) | 99% (active) | 99% (active) | 99.2% (active) | 99% (active) | 99% (active) | 99.3% (active) | 99% (active) | 99% (active) | 99.5% (active)
CCCCCCCC[As](C)(=O)O | -151% | -121% | 4.95% | -54% | -47% | 2.85% | -67% | -55% | 4.5% | -72% | -59% | 11.4% | -75% | -71% | -12.1% | -144% | -88% | 6.2%
CC(=O)Oc1ccc(/C=C/[N+](=O)[O-])cc1 | 27% | 95% (active) | 98.9% (active) | 6% | 99% (active) | 99.5% (active) | 12% | 99% (active) | 93.1% (active) | -2% | 82% (active) | 82% (active) | 5% | 99% (active) | 99.4% (active) | 12% | 98% (active) | 98.3% (active)
O=S(=O)(F)c1ccc(Cl)cc1 | 22% | 97% (active) | 85.5% (active) | 4% | 84% (active) | 20.9% | 9% | 92% (active) | 82.3% (active) | 3% | 90% (active) | 49.7% | 12% | 97% (active) | 70.9% (active) | 13% | 98% (active) | 90.8% (active)
N=C(N)c1ccc(NN=Nc2cccc3c2Oc2ccccc2O3)cc1 | 48% | 89% (active) | 80% (active) | 20% | 84% (active) | 78.1% (active) | 32% | 90% (active) | 74.6% (active) | 14% | 69% | 71% (active) | 10% | 80% (active) | 83.5% (active) | 17% | 83% (active) | 70.2% (active)
CC(=O)O[C@H]1CC[C@@]2(C)C(=CC[C@@H]3[C@@H]2CC[C@]2(C)C(=O)[C@@H](CN4CC4)C[C@@H]32)C1 | 2% | 97% (active) | 59.7% | 7% | 99% (active) | 54% | 22% | 99% (active) | 68.5% | 5% | 75% (active) | 62.6% | 6% | 97% (active) | 39% | 4% | 98% (active) | 62%
COC(=O)C1ON(c2ccccc2)C2c3ccccc3-c3ccccc3C12 (stereo not given) | 31% | 63% | 58.2% | 27% | 62% | 18.9% | 45% | 76% (active) | 61.3% | 14% | 67% | 50% | 33% | 86% (active) | 67.2% | 42% | 68% | 75% (active)
O=[N+]([O-])/C=C/c1ccccc1Cl | 91% (active) | 98% (active) | 90.8% (active) | 99% (active) | 99% (active) | 92.8% (active) | 67% | 98% (active) | 93.3% (active) | 68% | 98% (active) | 92.2% (active) | 98% (active) | 99% (active) | 91% (active) | 99% (active) | 99% (active) | 91.2% (active)
CO[C@@]12[C@@H]3N[C@@H]3CN1C1=C(C(=O)C(N(C)c3ccc(O)cc3)=C(C)C1=O)[C@@H]2COC(N)=O | 21% | 64% | 81.9% (active) | 24% | 70% (active) | 76% (active) | -7% | 44% | 68.4% | 1% | 62% | 65% | -5% | 30% | 53.2% | 33% | 96% (active) | 83.2% (active)
